Measurements taken from PubChem BioAssay.
Activity calls are given as the source filed them. Unless noted, the rule behind the calls is not given here.

Legend:
[1] = system: XIP peptide (Xip251-270) binding; assay: XIP fragment 251-270 binding compounds – biochemical, small-molecule microarray, fluorescence 635/667 nm, 0.1 µg/mL protein, primary screen (AID 1182); conditions: fluorescent protein binding, 635 nm, higher = more signal, called active from +8 up or from −8 down
XIP peptide (Xip251-270) = assay: compounds binding XIP fragment 251-270 – biochemical, small-molecule microarray, fluorescence 635/667 nm, 0.5 µg/mL protein, primary screen (AID 1183); conditions: fluorescence 635 nm, higher = more signal
[2] = blood-stage malaria parasite viability loss – strain 3D7, DAPI fluorescence, 100 nL, primary screen (AID 1184);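 note: parasites grown inside human red blood cells in medium with human serum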; conditions: P. falciparum 3D7 growth, 3 d, higher = more signal
[3] = biological target: Homeobox protein Hox-A13 (Mus musculus) (UniProt Q62424); assay: disruptors of Hoxa13 oligonucleotide interaction – biochemical, fluorescence polarization, labeled oligonucleotide, primary screen (AID 1185); conditions: Hoxa13:DNA binding, 15 min, higher = more signal, called active from +8 up or from −8 down
Chain of Homeobox protein Hox-A13 (Mus musculus) (Q62424 whole entry, looked up): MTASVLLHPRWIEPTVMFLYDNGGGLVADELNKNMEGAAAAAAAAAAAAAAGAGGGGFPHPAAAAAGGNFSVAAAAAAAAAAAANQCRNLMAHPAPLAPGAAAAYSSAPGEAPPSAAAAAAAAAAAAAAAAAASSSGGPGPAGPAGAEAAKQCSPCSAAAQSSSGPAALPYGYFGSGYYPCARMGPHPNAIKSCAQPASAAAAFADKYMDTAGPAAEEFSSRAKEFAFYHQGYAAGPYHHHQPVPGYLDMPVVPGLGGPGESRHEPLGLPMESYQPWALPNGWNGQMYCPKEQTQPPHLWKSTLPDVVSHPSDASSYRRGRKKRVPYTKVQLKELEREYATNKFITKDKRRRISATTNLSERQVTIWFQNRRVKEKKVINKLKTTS

[4] = blockers of DNA damage checkpoint Chk1 activation – imaging, HeLa, hydroxyurea, phospho-Chk1 antibody, percent positive cells, primary screen (AID 1186); conditions: hydroxyurea-induced phospho-Chk1 immunofluorescence imaging, higher = more signal
[5] = blockers of DNA damage checkpoint Chk1 activation – imaging, HeLa, hydroxyurea, phospho-Chk1 nuclear intensity, primary screen (AID 1187); conditions: hydroxyurea-induced phospho-Chk1 immunofluorescence imaging, higher = more signal

| Structure (SMILES) | composite z-score [1] | composite z-score (XIP peptide (Xip251-270)) | z-score [2] | z-score [3] | z-score [4] | z-score [5] |
| --- | --- | --- | --- | --- | --- | --- |
| CCCN1C(=O)[C@@]2(Cc3ccccc31)N=C(c1ccc(OCCCO)cc1)O[C@H]2c1ccccc1 | 0.468 (inactive) | 0.828 | -1.65 | -6.04 (inactive) | -0.0494 (inactive) | 0.365 (inactive) |
| CC(C)(C)OC(=O)COc1cccc(C(=O)CCN2CCOCC2)c1 | 0.123 (inactive) | 0.248 | -0.367 | -1.11 (inactive) | -0.118 (inactive) | 0.0155 (inactive) |
| O=C(O)[C@@H]1C[C@@H]2C(=O)N3CCC[C@H]3C(=O)N2[C@@H]1c1ccc(O)cc1 | 0.543 (inactive) | 0.906 | -1.37 | 1.66 (inactive) | 0.959 (inactive) | 1.08 (inactive) |
| C=CC[C@@H](OC(=O)Nc1ccc(SC)cc1)c1ccc(O)c(F)c1 | 0.452 (inactive) | 0.257 | -0.671 | -1.19 (inactive) | -0.12 (inactive) | 0.539 (inactive) |
| CC(C)C[C@@H]1NC(=O)[C@@H]2C[C@H](C(=O)NCCCCCCN)[C@H](c3cccc(OCCO)c3)N2C1=O | 1.6 (inactive) | 0.891 | -0.969 | -3.79 (inactive) | -0.349 (inactive) | -0.207 (inactive) |
| COc1ccc([Si](C)(C)[C@H]2[C@H](CC(=O)N3Cc4ccccc4C[C@H]3CO)O[C@@]3(C(=O)N(Cc4ccc(N5CCOC5=O)cc4)c4ccccc43)[C@@H]2C)cc1 | 1.61 (inactive) | 0.742 | -0.847 | -3.92 (inactive) | -0.719 (inactive) | -0.869 (inactive) |
| [N-]=[N+]=NCc1ccccc1C[C@@]1(C(N)=O)N=C(c2ccc(OCCCO)cc2)O[C@@H]1c1ccccc1 | 0.755 (inactive) | 0.237 | -1.83 | -5.03 (inactive) | 0.107 (inactive) | 0.221 (inactive) |
| CN1C(=O)C2C=CC(C(O)c3cccn3C)N(Nc3ccc([N+](=O)[O-])cc3[N+](=O)[O-])C2C1=O (centres undefined) | -0.438 (inactive) | -0.564 | 0.69 | -5.85 (inactive) | 0.769 (inactive) | 0.127 (inactive) |
| [N-]=[N+]=Nc1ccccc1C[C@@]1(C(=O)N2CCOCC2)N=C(c2ccc(OCCCO)cc2)O[C@@H]1c1ccccc1 | 0.111 (inactive) | 0.765 | -2.32 | -5.84 (inactive) | -1.05 (inactive) | -1.34 (inactive) |
